Assay outcomes from PubChem.
Shown are actives, neighbours in structure and some others; about 3.1% of the full set was active somewhere.
ERb coact inh: inhibitors of ERβ-SRC1 coactivator interaction, primary screen, biochemical, TR-FRET, ERβ LBD, SRC-1 peptide | Estrogen receptor beta (Homo sapiens), Q92731 | TR-FRET ER-beta LBD / SRC1-Cy5 peptide binding; receptor agonist-loaded with 1 µM estradiol | inhibition, % at 25.6 µM | actives 1.3% (n = 86,000) | AID 633, 2007;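 active = compounds whose percent inhibition of the receptor-coactivator binding signal exceeds about 50% in the single-dose screen, limit read from the data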;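 note: 0% = receptor plus peptide wells without compound and 100% = peptide-only wells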
ERa coact inh: ERα–SRC-1 coactivator interaction inhibitors, primary screen, biochemical, TR-FRET, ERα LBD, estradiol-bound; TR-FRET ER-alpha LBD / SRC-1 peptide; actives 1.7% (n = 86,000); Estrogen receptor (Homo sapiens), P03372; inhibition, % at 25.6 µM; in the data active = inhibition above about 50%;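 note: 0% = receptor plus peptide control and 100% = peptide only without receptor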
Target sequence (P03372 whole entry, looked up, the tested form may be a part): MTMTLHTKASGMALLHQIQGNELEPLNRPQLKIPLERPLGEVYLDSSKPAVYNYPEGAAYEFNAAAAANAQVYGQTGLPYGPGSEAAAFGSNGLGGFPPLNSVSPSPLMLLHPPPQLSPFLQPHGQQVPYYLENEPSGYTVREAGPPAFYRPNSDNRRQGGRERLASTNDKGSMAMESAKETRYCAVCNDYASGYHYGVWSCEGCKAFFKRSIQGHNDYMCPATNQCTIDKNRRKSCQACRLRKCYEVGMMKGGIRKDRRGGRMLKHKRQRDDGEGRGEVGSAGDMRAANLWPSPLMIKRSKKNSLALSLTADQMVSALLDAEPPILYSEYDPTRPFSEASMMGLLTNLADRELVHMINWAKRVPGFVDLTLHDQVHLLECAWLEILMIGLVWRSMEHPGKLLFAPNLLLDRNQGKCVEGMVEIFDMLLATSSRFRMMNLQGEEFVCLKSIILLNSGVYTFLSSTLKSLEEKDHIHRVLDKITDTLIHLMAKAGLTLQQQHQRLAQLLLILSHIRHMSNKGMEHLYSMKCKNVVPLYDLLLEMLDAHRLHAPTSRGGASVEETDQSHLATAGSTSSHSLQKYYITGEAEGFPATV
Mac1 fbg enh: enhancers of CD11b/CD18 adhesion to fibrinogen, primary screen, K562 cells, luminescence; ATPlite luminescence; activation, % at 10 µM; actives 0.07% (n = 93,000);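 active = 10 µM primary screen giving 50% or more activity, confirmed by 40% or more on retest at that dose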
CD11b adhes inh: inhibitors of CD11b/CD18 adhesion to fibrinogen, primary screen, K562 cells, luminescence; Integrin beta-2 (Homo sapiens) + Integrin alpha-M (Homo sapiens), P05107+P11215; ATPlite luminescence; Mn2+ added to activate the integrin; inhibition, % at 10 µM; actives 0.54% (n = 93,000); AID 1497, 2009;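 active = primary inhibition of 50% or more at 10 µM, then 40% or more on retest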
ERa SRC1 pot: enhancers of ERα–SRC-1 coactivator binding, primary screen, biochemical, TR-FRET, ERα LBD, low estradiol | Estrogen receptor (Homo sapiens), P03372 | TR-FRET ERalpha-LBD/SRC-Cy5 coactivator binding, 2 h; 100 = basal binding, no effect | coactivator binding (% of control), % at 25.6 µM | actives 1.3% (n = 86,000) | AID 639, 2007; in the data active = activity above about 200%;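 note: binding measured in presence of low estradiol as agonist stimulus; 0% = peptide alone without receptor and 100% = receptor with peptide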
An asterisk follows results filed as active; · = not tested or not shown; ! = not active in a repeat; [ ] = dose if it differs, or a comment.

SMILES | ERb coact inh | ERa coact inh | Mac1 fbg enh | CD11b adhes inh | ERa SRC1 pot
COC(=O)C1=C(NC(=O)c2ccc(C)cc2)CCS1 | · | · | 8.4 | 7.8 | ·
CC1CCc2sc(C(=O)Nc3nnc(SCc4ccc(F)cc4)s3)cc2C1 (centres undefined) | 5.4 | 5.7 | -2.6 | 1.2 | 155.9
O=C(COc1ccc(Br)cc1)Nc1ccncc1 | -8.0 | -7.6 | -2.9 | 34.1 | 101.1
O=c1cc(-c2ccccc2Cl)c2c([nH]1)CCC2 | 56.7*[fluorescence artefact?] | 47.5 | · | · | 62.5
Cc1nc2ccccc2n1C(=O)c1ccccc1[N+](=O)[O-] | · | · | -0.2 | 8.3 | ·
CN1C(=O)CC(C(=O)O)SC1=Nc1cc(Cl)c(O)c(Cl)c1 (centres undefined) | 53.8* | 43.3 | -5.1 | -3.6 | 43.4
COc1ccc(NC(=O)C2CCN(c3cc(-c4ccccc4)nc4ncnn34)CC2)cc1OC | -4.1 | 16.6 | -0.9 | -4.9 | 104.2
Nc1nonc1NC(=O)CSc1ncccc1C(=O)O | 63.8* | -1.7 | 1.8 | -13.5 | 100.9
COc1ccc(Br)cc1C(=O)Nc1nnn(C)n1 | -1.2 | 5.3 | -6.1 | 4.2 | 106.3
O=C(CN1CCC(C(=O)c2ccc(Cl)cc2)CC1)Nc1ccc2c(c1)OCCO2 | 4.3 | -5.0 | -2.3 | 4.8 | 91.3
COc1ccc(C2=NOC(C(=O)NCc3ccc(F)cc3)C2)cc1OC (centres undefined) | 34.3 | 69.8*[fluorescence artefact?] | 1.6 | 19.8 | 66.9
Cc1ccccc1OCCCn1c(=O)sc2ccccc21 | -2.3 | -3.8 | -2.0 | -1.3 | 93.0
COc1ccc(/C=N/NC(=O)CSCC(=O)Nc2ccccc2)cc1OC | · | · | 0.6 | 11.3 | ·
Cc1cc(Cl)ccc1OC(C)C(=O)N1CCCN(C(=O)C(C)Oc2ccc(Cl)cc2C)CC1 (centres undefined) | · | · | -10.9 | 74.8 | ·
COc1ccc(C)cc1NC(=O)COC(=O)C1CC1 | · | · | -2.0 | 2.8 | ·
CC(=O)NC(c1ccco1)c1ccc2cccnc2c1O (centres undefined) | 59.3*[fluorescence artefact?] | 30.7 | 3.4 | -1.7 | 71.6
O=C(COC(=O)CNC(=O)c1ccccc1)Nc1cccc(Br)c1 | · | · | -3.6 | -19.2 | ·
CS(=O)(=O)N(CCc1ccccc1)CC(=O)Nc1ccc2c(c1)OCO2 | 45.5 | 61.9*[fluorescence artefact?] | 0.9 | 0.1 | 46.7
O=C(OCCN1C(=O)c2ccccc2C1=O)c1cccc(OC(F)F)c1 | 3.5 | 3.1 | -2.9 | -1.6 | 126.0
Cc1cccc(-c2noc(CCCOc3ccc(Cl)cc3Cl)n2)c1 | 1.5 | 15.1 | -8.9 | 98.7* | 93.9
O=C(CSc1nnc(-c2cccs2)n1-c1ccccc1)Nc1ccccc1 | 11.5 | -31.1 | 2.4 | 2.1 | 969.5*[fluorescence artefact?]
CCOc1ccc2c3c(c(=O)oc2c1OCC)CCCC3 | 3.7 | 83.8*[fluorescence artefact?] | 1.1 | -1.8 | 112.2
O=C(NCc1ccc2c(c1)OCO2)c1ccc2c(=O)n(C3CCCC3)c(=O)[nH]c2c1 | 6.3 | 3.1 | -1.9 | 5.4 | 109.3
CCCSC1=N/C(=C\C=C\c2ccco2)C(=O)S1 | 63.0* | 74.6*[fluorescence artefact?] | 5.5 | 24.3 | 62.0
Cc1ccc(C2=NN(CC(=O)NCc3ccccn3)C(=O)CC2)cc1 | · | · | 5.3 | -5.6 | ·
SMILES | ERb coact inh | ERa coact inh | Mac1 fbg enh | CD11b adhes inh | ERa SRC1 pot
CC(NCc1ccc(N(C)C)cc1)C1CC2CCC1C2 (centres undefined) | 1.3 | 0.7 | -2.2 | -26.6 | 104.2
Oc1ccc(N=C/C=C/c2cccc(Br)c2)cc1-c1nc2ccccc2s1 | · | · | 9.0 | -12.4 | ·
CCc1cc(/C(Cc2csc(C)n2)=N/O)c(O)cc1O | -0.5 | -4.5 | -9.1 | 79.5* | 81.6
CCOC(=O)C1CCN(C(=S)Nc2cc(OC)c(OC)cc2C(=O)OC)CC1 | -3.5 | -7.1 | -6.3 | -4.1 | 87.3
CN1CCN(c2ccc(C(=O)c3ccc(F)cc3)cc2)CC1 | -5.8 | 0.5 | -1.2 | -0.4 | 145.8
Nc1nnc(COc2ccccc2)s1 | 3.3 | 0.2 | · | · | 99.1
CCCCOC(=O)CSc1n[nH]c(=O)[nH]c1=O | -5.8 | -0.4 | -5.2 | 0.3 | 106.0
O=C1CN(C(=O)c2cccs2)c2ccccc2N1 | 14.0 | 2.1 | 5.5 | 7.5 | 965.9*[fluorescence artefact?]
Fc1ccc(-c2nnc(-n3nnc4ccccc43)c3ccccc23)cc1 | 47.3 | 57.8* | · | · | 156.5
CCOc1ccc(Br)cc1CC(=O)O | 4.2 | -1.4 | · | · | 110.4
C/C(N)=C(/C#N)C(=O)CSc1nnc(-c2ccccc2Br)o1 | · | · | -4.8 | 9.6 | ·
CCCNC(=O)c1ccc2c(c1)C1C3CCC(C3)C1C(c1ccccc1)N2 (centres undefined) | · | · | -1.9 | 5.7 | ·
COc1ccc(-c2nn(-c3ccccc3)cc2/C=C(/C#N)C(N)=O)cc1[N+](=O)[O-] | · | · | 43.9 | 16.2 | ·
COc1ccccc1N1CCN(CC(=O)Nc2cc(C)nn2-c2nc(C)cc(C)n2)CC1 | -14.9 | -21.0 | · | · | 105.4
COCCCn1c(=N)c(C(=O)NCc2ccc3c(c2)OCO3)cc2c(=O)n3cccc(C)c3nc21 | 24.0 | 18.7 | · | · | 91.5
CC(C)C(OC(=O)c1ccco1)C(=O)NCc1ccccc1 (centres undefined) | -4.1 | -6.7 | -1.2 | 14.8 | 129.7
CCOC(=O)Nc1ccc(OC)cc1S(=O)(=O)N1CCCCC1 | 74.3*[fluorescence artefact?] | 73.7*[fluorescence artefact?] | 0.8 | 2.6 | 66.2
CCC(C)n1c(=O)c(C(=O)Nc2ccccc2S(N)(=O)=O)c(O)c2ccccc21 (centres undefined) | 29.2 | 34.5 | -2.2 | -1.2 | 207.8*
CCn1c(SCC(=O)Nc2ccc(C(=O)OC)cc2)nnc1-c1cccs1 | 10.4 | -1.7 | -0.7 | -14.2 | 304.4*[fluorescence artefact?]
Cc1nn(-c2ccccc2)c2sc(C(=O)OCN3C(=O)c4ccccc4C3=O)cc12 | 34.1 | 59.7* | -5.1 | 9.2 | 108.6
CCOC(=O)CSc1nnc(-c2cccs2)n1-c1ccccc1 | -9.7 | 14.2 | 4.6 | 6.2 | 88.3
Cc1nccn1-c1ncnc2sc3c(c12)CCCC3 | 63.0* | 1.2 | -4.0 | 5.4 | 93.0
CCOC(=O)C(C)Oc1cccc2c(=O)n(CC(=O)Nc3ccc4c(c3)OCCO4)ccc12 (centres undefined) | 27.7 | 24.0 | 15.5 | -14.5 | 323.6*
CC(C)(C)c1ccc(C(=O)Oc2ccc3c(c2)OCC3=O)cc1 | -3.0 | 8.6 | -3.5 | -3.0 | 100.9
CCOc1ccccc1C(=O)Nc1cccc(-c2nnc(-c3ccccc3)o2)c1 | 25.0 | 38.9 | 7.7 | 9.8 | 316.5*[fluorescence artefact?]
CCOc1cc(N2CCOCC2)c(OCC)cc1NC1=NCCCCC1 | 69.8*[fluorescence artefact?] | 44.2 | 1.9 | -12.0 | 69.3
O=C(c1cn(-c2ccccc2)nc1-c1ccncc1)n1nnc2ccccc21 | 25.8 | 32.7 | · | · | 216.1*
CCN1CCc2nc(NC(=O)c3ccc4c(c3)OCCO4)sc2C1 | 27.1 | 51.4*[fluorescence artefact?] | · | · | 93.6
